# Results from the supplement of paper PMC8728848.
# Many of the other results were omitted from the sample, so the strongest signals are more common in it than they were.
# B1: PX9961X-pdi-531-24-531 (Parabacteroides distasonis) (protein)
# chain: DLTEEIHSSVIAENYYNNAGEVMAAMMRPWGHFCGTMQVAQSPWSCNELSSDCAAWPQKGRHGYDNGDWIRLHRHQWIPTDGQVVDAWKKLFEGIGYANNFLTDTENIDFEALQVPMSKAQAQAEMRVYRAYCYWYVMDMFGTAPICEKIGEINPSSKSRAELFAWIEKELNESIPSLSESKTETYGRVSKWGAYALLARLYLNAEIYTGQARWDDCIAACDELAKGGFALDKKWNDTFRADNDKRSTEIIWSIVYDEVYAKGMGWYQRWLHYAHQTGWDLQSGPWNGLVTQPTFYDSFADNDLRKIEGFLIGKQYPRKVDENGNYYYDTTAEPLKGSEEYNGQDLVFVNYIKSMTEGEENSGARSIKYEIQPGTTGDMNNDWVMFRYSEVIYNKAEALMRKNGGKATQEVVDMINSVRQRSFKAEDWEKAKYTTATLTMDEFLAEKGREFAFEGIRRTDLVRFNKFVTTSWWDKTASNEPKRNIFPIPQRQLDANANLSPNEANSLF
# What was measured:
# Assay in all cases: glycan array binding signal (z-score within array); higher = stronger binding
# Details in all cases: glycan notation: IUPAC condensed, linker removed
# [1] = target: Fuc(a1-2)Gal(b1-3)[Fuc(a1-4)]GlcNAc(b1-2)Man(a1-3)[Fuc(a1-2)Gal(b1-3)[Fuc(a1-4)]GlcNAc(b1-2)Man(a1-3)]Man(b1-4)GlcNAc(b1-4)GlcNAc
# In short: (§1)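 Arrays were curated from the Consortium for Functional Glycomics database, 3228 in total, and kept only where the protein sequence was available. Binding is expressed as a within-array Z-score. This score was averaged across arrays of the same protein sequence at different concentrations or buffers and across linkers, and negative values can be read as non-binding.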
# [2] = target: Fuc(a1-2)Gal(b1-4)GlcNAc(b1-2)Man(a1-3)[Fuc(a1-2)Gal(b1-4)GlcNAc(b1-2)Man(a1-6)]Man(b1-4)GlcNAc(b1-4)GlcNAc
# In short: as §1
# [3] = target: Fuc(a1-2)Gal(b1-4)GlcNAc(b1-2)Man(a1-3)[Fuc(a1-2)Gal(b1-4)GlcNAc(b1-2)Man(a1-6)]Man(b1-4)GlcNAc(b1-4)[Fuc(a1-6)]GlcNAc
# In short: as §1
# [4] = target: Fuc(a1-2)Gal(b1-4)GlcNAc(b1-3)[Fuc(a1-2)Gal(b1-4)GlcNAc(b1-6)]GalNAc
# In short: as §1
# [5] = target: Fuc(a1-2)Gal(b1-4)[Fuc(a1-3)]GlcNAc(b1-3)GalNAc
# In short: as §1
# [6] = target: Fuc(a1-2)Gal6S(b1-3)GlcNAc
# In short: as §1
# [7] = target: Fuc(a1-2)[Gal(a1-3)]Gal(b1-3)GalNAc(b1-3)Gal(a1-4)Gal(b1-4)Glc
# In short: as §1
# [8] = target: Fuc(a1-2)[Gal(a1-3)]Gal(b1-4)GlcNAc(b1-2)Man
# In short: as §1
# [9] = target: Fuc(a1-2)[GalNAc(a1-3)]Gal(b1-4)GlcNAc(b1-2)Man(a1-3)[Fuc(a1-2)[GalNAc(a1-3)]Gal(b1-4)GlcNAc(b1-2)Man(a1-6)]Man(b1-4)GlcNAc(b1-4)GlcNAc
# In short: as §1
# [10] = target: Fuc(a1-3)[Gal3S(b1-4)]Glc
# In short: as §1
# [11] = target: Fuc(a1-3)[Gal3S(b1-4)]GlcNAc6S
# In short: as §1
# [12] = target: Gal(a1-3)Gal(b1-3)GlcNAc(b1-2)Man(a1-3)[Gal(a1-3)Gal(b1-3)GlcNAc(b1-2)Man(a1-6)]Man(b1-4)GlcNAc(b1-4)GlcNAc
# In short: as §1
# [13] = target: Gal(a1-3)Gal(b1-4)GlcNAc(b1-2)Man(a1-3)[Gal(a1-3)Gal(b1-4)GlcNAc(b1-2)Man(a1-6)]Man(b1-4)GlcNAc(b1-4)GlcNAc
# In short: as §1
# [14] = target: Gal(a1-3)[Gal(a1-4)]Gal(b1-4)GlcNAc
# In short: as §1
# [15] = target: Gal(b1-3)GalNAc(a1-3)[Fuc(a1-2)]Gal(b1-4)Glc
# In short: as §1
# [16] = target: Gal(b1-3)GlcNAc(b1-2)Man(a1-3)[Gal(b1-3)GlcNAc(b1-2)Man(a1-6)]Man(b1-4)GlcNAc(b1-4)GlcNAc
# In short: as §1
# [17] = target: Gal(b1-3)GlcNAc(b1-3)Gal(b1-4)GlcNAc(b1-2)[Gal(b1-3)GlcNAc(b1-3)Gal(b1-4)GlcNAc(b1-6)]Man(a1-6)[Gal(b1-3)GlcNAc(b1-3)Gal(b1-4)GlcNAc(b1-2)Man(a1-3)]Man(b1-4)GlcNAc(b1-4)[Fuc(a1-6)]GlcNAc
# In short: as §1
# [18] = target: Gal(b1-3)GlcNAc(b1-3)Gal(b1-4)GlcNAc(b1-3)Gal(b1-4)GlcNAc(b1-2)[Gal(b1-3)GlcNAc(b1-3)Gal(b1-4)GlcNAc(b1-3)Gal(b1-4)GlcNAc(b1-6)]Man(a1-6)[Gal(b1-3)GlcNAc(b1-3)Gal(b1-4)GlcNAc(b1-3)Gal(b1-4)GlcNAc(b1-2)Man(a1-3)]Man(b1-4)GlcNAc(b1-4)[Fuc(a1-6)]GlcNAc
# In short: as §1
# [19] = target: Gal(b1-3)GlcNAc(b1-6)GalNAc
# In short: as §1
# [20] = target: Gal(b1-3)[Fuc(a1-4)]GlcNAc(b1-3)Gal(b1-4)[Fuc(a1-3)]GlcNAc
# In short: as §1
# [21] = target: Gal(b1-4)GlcNAc(b1-3)Gal(b1-4)GlcNAc(b1-2)[Gal(b1-4)GlcNAc(b1-3)Gal(b1-4)GlcNAc(b1-6)]Man(a1-6)[Gal(b1-4)GlcNAc(b1-3)Gal(b1-4)GlcNAc(b1-2)Man(a1-3)]Man(b1-4)GlcNAc(b1-4)GlcNAc
# In short: as §1
# [22] = target: Gal(b1-4)GlcNAc(b1-3)Gal(b1-4)GlcNAc(b1-3)Gal(b1-4)GlcNAc(b1-3)Gal(b1-4)GlcNAc(b1-2)[Gal(b1-4)GlcNAc(b1-3)Gal(b1-4)GlcNAc(b1-3)Gal(b1-4)GlcNAc(b1-3)Gal(b1-4)GlcNAc(b1-6)]Man(a1-6)[Gal(b1-4)GlcNAc(b1-3)Gal(b1-4)GlcNAc(b1-3)Gal(b1-4)GlcNAc(b1-3)Gal(b1-4)GlcNAc(b1-2)Man(a1-3)]Man(b1-4)GlcNAc(b1-4)[Fuc(a1-6)]GlcNAc
# In short: as §1
# [23] = target: Gal(b1-4)GlcNAc(b1-3)Gal(b1-4)GlcNAc(b1-3)Gal(b1-4)GlcNAc(b1-3)Gal(b1-4)GlcNAc(b1-3)Gal(b1-4)GlcNAc(b1-2)[Gal(b1-4)GlcNAc(b1-3)Gal(b1-4)GlcNAc(b1-3)Gal(b1-4)GlcNAc(b1-3)Gal(b1-4)GlcNAc(b1-3)Gal(b1-4)GlcNAc(b1-6)]Man(a1-6)[Gal(b1-4)GlcNAc(b1-3)Gal(b1-4)GlcNAc(b1-3)Gal(b1-4)GlcNAc(b1-3)Gal(b1-4)GlcNAc(b1-3)Gal(b1-4)GlcNAc(b1-2)Man(a1-3)]Man(b1-4)GlcNAc(b1-4)[Fuc(a1-6)]GlcNAc
# In short: as §1
# [24] = target: Gal(b1-4)GlcNAc(b1-3)Gal(b1-4)GlcNAc(b1-3)GalNAc
# In short: as §1
# [25] = target: Gal(b1-4)GlcNAc(b1-6)[Gal(b1-3)]GalNAc
# In short: as §1
# GalNAc(a1-3)Gal = target: GalNAc(a1-3)Gal
# In short: as §1
# [26] = target: GalNAc(b1-3)Gal(a1-4)Gal(b1-4)GlcNAc
# In short: as §1
# [27] = target: GalNAc(b1-3)Gal(a1-6)Gal(b1-4)Glc
# In short: as §1
# GalNAc(b1-4)Gal(b1-4)Glc = target: GalNAc(b1-4)Gal(b1-4)Glc
# In short: as §1
# [28] = target: GlcNAc(a1-4)Gal(b1-4)GlcNAc(b1-3)Gal(b1-4)GlcNAc
# In short: as §1
# [29] = target: GlcNAc(b1-3)Gal(b1-4)GlcNAc(b1-3)Gal(b1-4)GlcNAc(b1-3)Gal(b1-4)GlcNAc(b1-2)[GlcNAc(b1-3)Gal(b1-4)GlcNAc(b1-3)Gal(b1-4)GlcNAc(b1-3)Gal(b1-4)GlcNAc(b1-6)]Man(a1-6)[GlcNAc(b1-3)Gal(b1-4)GlcNAc(b1-3)Gal(b1-4)GlcNAc(b1-3)Gal(b1-4)GlcNAc(b1-2)Man(a1-3)]Man(b1-4)GlcNAc(b1-4)[Fuc(a1-6)]GlcNAc
# In short: as §1
# [30] = target: GlcNAc(b1-3)Gal(b1-4)GlcNAc(b1-6)[GlcNAc(b1-3)]Gal(b1-4)GlcNAc
# In short: as §1
# Kdn(a2-3)Gal(b1-4)GlcNAc = target: Kdn(a2-3)Gal(b1-4)GlcNAc
# In short: as §1
# [31] = target: Neu5Ac(a2-3)Gal(b1-3)GlcNAc(b1-3)GalNAc
# In short: as §1
# [32] = target: Neu5Ac(a2-3)Gal(b1-3)[Neu5Ac(a2-6)]GlcNAc(b1-3)[Fuc(a1-3)[Gal(b1-4)]GlcNAc(b1-6)]Gal(b1-4)Glc
# In short: as §1
# [33] = target: Neu5Ac(a2-3)Gal(b1-4)GlcNAc(b1-2)[Neu5Ac(a2-3)Gal(b1-4)GlcNAc(b1-6)]Man(a1-6)[Neu5Ac(a2-3)Gal(b1-4)GlcNAc(b1-2)Man(a1-3)]Man(b1-4)GlcNAc(b1-4)GlcNAc
# In short: as §1
# [34] = target: Neu5Ac(a2-3)Gal(b1-4)GlcNAc(b1-3)Gal(b1-4)GlcNAc(b1-3)[Neu5Ac(a2-3)Gal(b1-4)GlcNAc(b1-3)Gal(b1-4)GlcNAc(b1-6)]GalNAc
# In short: as §1
# [35] = target: Neu5Ac(a2-3)[GalNAc(b1-4)]Gal(b1-4)Glc
# In short: as §1
# [36] = target: Neu5Ac(a2-6)Gal(b1-4)GlcNAc(b1-2)Man(a1-3)[Man(a1-6)]Man(b1-4)GlcNAc(b1-4)GlcNAc
# In short: as §1
# Neu5Ac(a2-6)GalNAc = target: Neu5Ac(a2-6)GalNAc
# In short: as §1
# [37] = target: Neu5Ac(a2-8)Neu5Ac(a2-3)Gal(b1-3)GalNAc(b1-4)[Neu5Ac(a2-3)]Gal(b1-4)Glc
# In short: as §1
# [38] = target: Neu5Ac(a2-8)Neu5Ac(a2-3)Gal(b1-4)GlcNAc
# In short: as §1
# [39] = target: Neu5Ac(a2-8)Neu5Gc(a2-3)Gal(b1-4)GlcNAc
# In short: as §1
binder,measurement,setting,value
B1,glycan array binding signal (z-score),[1],0.026
same,glycan array binding signal (z-score),[2],1.28
same,glycan array binding signal (z-score),[3],-0.118
same,glycan array binding signal (z-score),[4],-0.351
same,glycan array binding signal (z-score),[5],0.289
same,glycan array binding signal (z-score),[6],-0.189
same,glycan array binding signal (z-score),[7],-0.567
same,glycan array binding signal (z-score),[8],-0.156
same,glycan array binding signal (z-score),[9],0.31
same,glycan array binding signal (z-score),[10],0.374
same,glycan array binding signal (z-score),[11],-0.332
same,glycan array binding signal (z-score),[12],3.82
same,glycan array binding signal (z-score),[13],0.935
same,glycan array binding signal (z-score),[14],7.26
same,glycan array binding signal (z-score),[15],0.221
same,glycan array binding signal (z-score),[16],4.29
same,glycan array binding signal (z-score),[17],3.82
same,glycan array binding signal (z-score),[18],7.05
same,glycan array binding signal (z-score),[19],1.52
same,glycan array binding signal (z-score),[20],-0.466
same,glycan array binding signal (z-score),[21],2.17
same,glycan array binding signal (z-score),[22],3.6
same,glycan array binding signal (z-score),[23],3.41
same,glycan array binding signal (z-score),[24],0.788
same,glycan array binding signal (z-score),[25],-0.374
same,glycan array binding signal (z-score),GalNAc(a1-3)Gal,0.96
same,glycan array binding signal (z-score),[26],-0.236
same,glycan array binding signal (z-score),[27],2.61
same,glycan array binding signal (z-score),GalNAc(b1-4)Gal(b1-4)Glc,-0.106
same,glycan array binding signal (z-score),[28],-0.352
same,glycan array binding signal (z-score),[29],0.524
same,glycan array binding signal (z-score),[30],-0.581
same,glycan array binding signal (z-score),Kdn(a2-3)Gal(b1-4)GlcNAc,-0.114
same,glycan array binding signal (z-score),[31],-0.825
same,glycan array binding signal (z-score),[32],0.188
same,glycan array binding signal (z-score),[33],0.2
same,glycan array binding signal (z-score),[34],-0.773
same,glycan array binding signal (z-score),[35],-0.049
same,glycan array binding signal (z-score),[36],-0.755
same,glycan array binding signal (z-score),Neu5Ac(a2-6)GalNAc,-0.425
same,glycan array binding signal (z-score),[37],0.572
same,glycan array binding signal (z-score),[38],-0.116
same,glycan array binding signal (z-score),[39],14.4
